# In the library only some 2.4% were active in any assay of this set; here they are far more common.
# Cruzain inh Det: blocks cruzain activity in presence of Triton detergent. P25779. purified cruzain, Z-FR-AMC fluorescence, 0.01% Triton. Potency, µM, inactives show max response, negative = inhibition, most hits filed as inhibitors. 200,000 compounds, 0.43% hits. AID 1478;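 note: plate controls were neutral wells for no effect and buffer without enzyme for full effect; nearly all actives have a fitted effect of over 40% in size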
# Target sequence (P25779 123-467 limits assumed): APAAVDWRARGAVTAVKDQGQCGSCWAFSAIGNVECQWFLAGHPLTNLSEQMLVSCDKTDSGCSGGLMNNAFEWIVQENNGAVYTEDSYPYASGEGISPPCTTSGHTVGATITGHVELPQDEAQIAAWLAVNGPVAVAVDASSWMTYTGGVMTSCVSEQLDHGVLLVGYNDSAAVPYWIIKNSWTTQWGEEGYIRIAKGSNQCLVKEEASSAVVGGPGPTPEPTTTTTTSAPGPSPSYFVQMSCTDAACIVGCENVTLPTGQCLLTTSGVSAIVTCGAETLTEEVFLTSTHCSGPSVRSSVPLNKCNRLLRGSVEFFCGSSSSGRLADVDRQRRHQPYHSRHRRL
#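 Purified cruzain (1.5 nM final) was preincubated with compounds for 15 min at room temperature in 100 mM sodium acetate pH 5.5, 5 mM DTT, 0.01% Triton X-100. Reaction started with 2 uM Z-FR-AMC; AMC fluorescence change over 60 s gave activity.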
# Cruzain inh noDet: inhibitors of Trypanosoma cruzi cruzain without detergent. P25779. purified cruzain, Z-FR-AMC fluorescence, no detergent. Potency, µM, for the others: max response, negative = inhibition, usual class: inhibitors. 200,000 compounds, 2.3% hits. AID 1476;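 note: plate controls were enzyme without inhibitor for no effect and buffer without enzyme for full effect; nearly all actives have a fitted effect of over 40% in size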
#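 Purified cruzain at 1.5 nM, pre-incubated 15 min with compound at room temperature in 100 mM sodium acetate pH 5.5, 5 mM DTT, 0.00005% Triton X-100. Reaction started with 2 uM Z-FR-AMC; AMC fluorescence increase over 60 s gives rate.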
# * hit, by the source's call; ? = inconclusive. Calls come from the whole dose curve; as a rule, active = well fitted curve in the direction sought with a large enough effect; inconclusive = small, poorly fitted or top-dose-only effect, or another doubt; inactive = no such curve, though single readings can be large; an effect the other way counts as inactive or inconclusive. Potency is the fitted concentration of half-maximal effect.
SMILES,Cruzain inh Det,Cruzain inh noDet
S=C(Nc1ccc(Oc2ccc(NC(=S)NC3CCCCC3)cc2)cc1)NC1CCCCC1,-1%,4µM*
O=C(Nc1nc2ccc(Cl)cc2s1)c1ccco1,-3%,?
Fc1ccc2nc(Nc3nc4cc5c(cc4s3)OCO5)sc2c1,-2%,?
Nc1cccc(C(=O)OCC(=O)c2ccccc2)c1,-2%,-3%
Cc1ccc(C)c(CN2C(=O)c3ccccc3S(=O)(=O)c3ccc(C(=O)N4CCN(C)CC4)cc32)c1,1%,1%
Cc1cccc(C)c1NC(=O)CSc1nc(C)c(CC(=O)c2ccc(Br)cc2)c(C)c1C#N,2%,32µM*
Nc1c(N=Nc2ccc(-c3ccc(N=Nc4cc(S(=O)(=O)O)c5ccccc5c4N)cc3)cc2)cc(S(=O)(=O)O)c2ccccc12,2.8µM*,?
CCc1ccc(S(=O)(=O)c2cn(Cc3ccccc3)c3cc(F)c(F)cc3c2=O)cc1,0%,1%
O=C(NC(C(=O)N/N=C/c1ccccc1)c1n[nH]c(=O)c2ccccc12)c1ccccc1 (stereo not drawn),-9%,-13%
Cc1ccc(-c2nnn(CC(=O)N3c4ccccc4CCc4ccccc43)n2)cc1,-4%,?
CC(=O)c1sc(NC(=O)c2cc(-c3ccccc3)nn2-c2ccccc2)nc1C,-6%,-16%
COc1c2c(cc3c1C(c1c(O)c4ccccc4oc1=O)N(C)CC3)OCO2 (stereo not drawn),-3%,-3%
CNC(=O)c1c(NC(=O)c2cc(=O)c3cc(C)c(C)cc3o2)sc2c1CCCC2,-1%,7%
CC(=O)c1ccc(NC(=O)C2CCC(CNS(=O)(=O)c3cccs3)CC2)cc1 (stereo not drawn),-7%,4%
Cc1nnc(N/N=C/c2cccc(OCc3ccc(Cl)c(Cl)c3)c2)n1N,22µM*,?
O=C(Nc1ccc(Cl)c(-c2nc3cc(Cl)ccc3o2)c1)c1cc2ccccc2o1,0%,?
Cc1ccc2c(c1)sc1nc(-c3cc4ccccc4oc3=O)cn12,0%,7%
N#C/C(=C\c1c[nH]c2ccccc12)C(=O)Nc1ncc(Cc2ccc(Cl)cc2Cl)s1,-1%,7.9µM*
COc1ccc(Cl)cc1NC(=O)c1oc2ccc(S(=O)(=O)N3CCCCC3)cc2c1C,2%,-6%
COc1cc(C)ccc1OCCOc1c(Cl)cc(Cl)cc1Cl,-1%,-1%
CCc1ccc(CNC(=O)CCN2C(=O)COc3ccccc32)cc1,1%,-4%
Cc1cccc2cc(C#N)c(NCCNC(=S)NCCCN3CCOCC3)nc12,-8%,-3%
CCOc1ccccc1Nc1sc(C(=O)c2ccccc2)c(N)c1C(=O)Nc1ccccc1,-2%,?
CCOc1ccc(NC(=O)c2cc(=O)c3cc(CC)ccc3o2)cc1,-2%,0%
CC1=C(C(=O)Nc2ccccc2)C(c2ccncc2)n2nc(SCc3ccccc3Cl)nc2N1 (stereo not drawn),1%,12%
SMILES,Cruzain inh Det,Cruzain inh noDet
O=c1c2ccccc2nc(CSc2ncnc3nc[nH]c23)n1-c1ccccc1,5%,-13%
CC(C)c1ccc(S(=O)(=O)c2nnn3c2nc(NCCc2ccccc2)c2sccc23)cc1,0%,10µM*
Cc1ccccc1CN1c2ccccc2-c2nc(SCC(=O)NCc3ccccc3)ncc2S1(=O)=O,2%,-6%
Cc1cccc2cc(COC(=O)C3CCCO3)c(=O)[nH]c12 (stereo not drawn),-1%,1.6µM*
CCN(CC)S(=O)(=O)c1ccc2c(c1)N(CC(=O)N1CCN(c3cccc(OC)c3)CC1)C(=O)CO2,0%,?
CCC1CCCCN1C(=O)c1nn(-c2ccc(C)cc2)c(=O)c2c1c1ccccc1n2C (stereo not drawn),-1%,-1%
CCCCN(CC)CCNC(=O)Cn1c(=O)c2cccn2c2cccnc21,-3%,-12%
O=C1NC(c2ccccc2)=N/C1=C/c1ccco1,-8%,0%
O=C1N=C(c2ccccc2)S/C1=C\c1cccs1,-23%,20µM*
NCCSS(=O)(=O)CCN,3%,4%
Cc1ccc2oc(-c3cc(NC(=O)c4ccco4)ccc3Cl)nc2c1,-11%,0%
O=S(=O)(c1ccc(Cl)cc1)c1nc(-c2ccccc2Br)oc1NCc1ccccc1,-7%,?
Cc1ccc(NS(=O)(=O)c2cc([N+](=O)[O-])ccc2NNC(=S)Nc2cccc(Cl)c2)c(C)c1,20µM*,-22%
O=C(Cc1ccc(Br)cc1)NC1CCCCC1,-6%,4%
O=C(Cn1c2ccccc2c(=O)c2ccccc21)N/N=C/c1cc([N+](=O)[O-])ccc1N1CCCCC1,0%,10µM*
COc1ccc(CC(=O)Nc2ccc(-c3noc(-c4ccc(Cl)cc4)n3)cc2)cc1,-8%,4µM*
O=C(CN(Cc1ccco1)C(=O)Cn1nnc(-c2cccs2)n1)NCc1ccccc1,-1%,-1%
COc1cccc(-c2nc(N3CCN(c4ccccc4)CC3)c3ccccc3n2)c1O,1%,10µM*
c1ccc(-c2ccc(Oc3cc(N4CCOCC4)nc(-c4ccccc4)n3)cc2)cc1,4%,10µM*
Cc1cccc(N2CCN(Cc3cc(=O)oc4cc(C)ccc34)CC2C)c1 (stereo not drawn),0%,-6%
O=C(Nc1ccc(C(=O)N2CCCCC2)cc1)c1nsc2ccccc12,-5%,-6%
O=c1c2ccccc2c(C=Nc2ccc(S(=O)(=O)N3CCCCC3)cc2)c(O)n1-c1ccc(Cl)cn1,4%,7.9µM*
